A number with no mark means an inactive call. Inconclusive results are not listed. Entries that show only a call come without a potency. Active and inactive are the calls of the source. Unless noted, calls follow the shape of the full dose curve.
Experiments:
[1] = Nuclear factor erythroid 2-related factor 2/antioxidant responsive element (Nrf2/ARE) small molecule agonists: qHTS cell viability counter screen in human keratinocytes (AID 1919968; active = well fitted curve in the direction sought with a large enough effect in the repeat runs; an effect the other way counts as inactive or inconclusive; also: nearly all actives have a fitted effect of over 55% in size; also: potency is read from the fitted curve at half-maximal effect)
Outline: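 In human HaCaT keratinocytes stably expressing an ARE-driven luciferase, compound exposure lasted 23 h at 37 C under 5% CO2. Viable cells are quantified with a protease-based fluorogenic reagent (CellTiter-Fluor) read 1 h after addition.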

[2] = Nuclear factor erythroid 2-related factor 2/antioxidant responsive element (Nrf2/ARE) small molecule agonists: luciferase reporter gene qHTS assay in human keratinocytes (AID 1919969); also: nearly all actives have a fitted effect of over 35% in size; also: potency is read from the fitted curve at half-maximal effect
[3] = target: Gonadotropin-releasing hormone receptor (Homo sapiens) (UniProt P30968); assay: Human gonadotropin-releasing hormone receptor (GnRHR) small molecule agonists, calcium flux assay in GnRHR-HEK293 cells (AID 1920063); also: nearly all actives have a fitted effect of over 35% in size
Sequence of Gonadotropin-releasing hormone receptor (Homo sapiens) (P30968 whole entry, looked up): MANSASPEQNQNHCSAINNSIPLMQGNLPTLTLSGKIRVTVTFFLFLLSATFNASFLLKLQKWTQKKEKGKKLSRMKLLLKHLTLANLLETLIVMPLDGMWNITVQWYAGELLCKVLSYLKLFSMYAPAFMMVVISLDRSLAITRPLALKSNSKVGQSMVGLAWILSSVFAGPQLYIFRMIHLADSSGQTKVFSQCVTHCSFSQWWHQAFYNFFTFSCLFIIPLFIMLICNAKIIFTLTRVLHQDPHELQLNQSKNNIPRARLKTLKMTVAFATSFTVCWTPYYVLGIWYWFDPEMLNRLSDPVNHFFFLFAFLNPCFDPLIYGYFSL
Outline: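 Intracellular calcium rise is the read-out: engineered human GnRHR HEK293 cells, dye-loaded, are exposed to DMSO-dissolved compounds and fluorescence at Ex/Em 480/540 is tracked for 3 min.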

[4] = target: KiSS-1 receptor (Homo sapiens) (UniProt Q969F8); assay: Human kisspeptin (KISS1R) small molecule agonists, calcium flux assay in KISS1R-HEK293 cells (AID 1920064; active = well fitted curve in the direction sought with a large enough effect in the repeat runs; an effect the other way counts as inactive or inconclusive)
Sequence of KiSS-1 receptor (Homo sapiens) (Q969F8 whole entry, looked up): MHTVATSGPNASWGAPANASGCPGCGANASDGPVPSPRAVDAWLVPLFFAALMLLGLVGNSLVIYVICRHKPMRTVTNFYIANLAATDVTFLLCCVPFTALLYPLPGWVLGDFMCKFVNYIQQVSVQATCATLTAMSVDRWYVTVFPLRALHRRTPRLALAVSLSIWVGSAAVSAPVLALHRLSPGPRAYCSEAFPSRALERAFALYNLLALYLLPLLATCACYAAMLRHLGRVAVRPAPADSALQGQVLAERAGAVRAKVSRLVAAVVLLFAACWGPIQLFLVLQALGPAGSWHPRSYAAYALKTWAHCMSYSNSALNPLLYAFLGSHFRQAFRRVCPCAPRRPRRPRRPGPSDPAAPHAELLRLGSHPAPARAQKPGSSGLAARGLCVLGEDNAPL
Outline: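 Concentration-response testing used 15 concentrations in triplicate on human KISS1R-expressing HEK293 cells. Calcium-dependent fluorescence (Ex/Em 480/540) was followed kinetically for 3 min after compound transfer.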

[5] = G protein-coupled receptor (GPCR) small molecule agonists, calcium flux assay: HEK293 wild type cell line counter screen (AID 1920065)
Outline: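 Fluorescence intensity signals activation. After overnight (18 h) culture and a 1 h calcium dye load at 37 C, compounds are added by pin tool and the plate read at 480/540 nm for 3 min in 1 s steps.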

[6] = p53 small molecule agonists, cell-based qHTS assay with human liver microsomes: qHTS cell viability counter screen (AID 1963579); also: nearly all actives have a fitted effect of over 45% in size; also: potency is read from the fitted curve at half-maximal effect
Outline: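 Tox21 library compounds, delivered from DMSO stocks, were tested on p53RE-bla cells together with 0.5 mg/mL human liver microsomes and 0.5 mg/mL NADPH (final) over 16 h at 37 C; CellTiter-Glo luminescence served as the cytotoxicity measure.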

[7] = p53 small molecule agonists, cell-based qHTS assay with rat liver microsomes: qHTS cell viability counter screen (AID 1963580); also: nearly all actives have a fitted effect of over 45% in size
Outline: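 Luminescent ATP readout (CellTiter-Glo, 30 min at room temperature) reports viability of p53RE-bla HCT-116 cells after 16 h at 37 C with test compounds under metabolic activation by rat liver microsomes and NADPH at 0.5 mg/mL final each.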

[8] = target: Muscarinic acetylcholine receptor M1 (Homo sapiens) (UniProt P11229); assay: Cholinergic receptor muscarinic 1 (CHRM1) small molecule antagonists, cell-based qHTS assay (AID 1963588); also: nearly all actives have a fitted effect of over 40% in size; also: potency is read from the fitted curve at half-maximal effect
Sequence of Muscarinic acetylcholine receptor M1 (Homo sapiens) (P11229 whole entry, looked up): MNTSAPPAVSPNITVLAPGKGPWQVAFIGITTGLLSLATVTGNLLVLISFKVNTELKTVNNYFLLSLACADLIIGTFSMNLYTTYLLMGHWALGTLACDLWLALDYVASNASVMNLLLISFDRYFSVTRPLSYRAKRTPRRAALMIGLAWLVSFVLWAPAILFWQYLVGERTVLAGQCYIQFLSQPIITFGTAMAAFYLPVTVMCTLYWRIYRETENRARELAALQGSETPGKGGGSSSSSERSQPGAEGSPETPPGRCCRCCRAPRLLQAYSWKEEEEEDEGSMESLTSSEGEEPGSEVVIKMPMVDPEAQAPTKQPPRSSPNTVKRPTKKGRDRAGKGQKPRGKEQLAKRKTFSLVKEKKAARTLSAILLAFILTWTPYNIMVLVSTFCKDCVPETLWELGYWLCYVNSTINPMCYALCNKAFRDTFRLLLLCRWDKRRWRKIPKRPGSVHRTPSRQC
Outline: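 Compounds were tested at 15 concentrations in three independent runs. Dye-loaded CHRM1-CHO cells were exposed 5 min at room temperature before stimulation by acetylcholine added at 50nM. Intracellular calcium was read kinetically on FDSS for 3 min.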

[9] = target: Muscarinic acetylcholine receptor M1 (Homo sapiens) (UniProt P11229); assay: Cholinergic receptor muscarinic 1 (CHRM1) small molecule agonists, cell-based qHTS assay (AID 1963589); also: nearly all actives have a fitted effect of over 35% in size
Outline: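 Fluorescent calcium dye reports M1 activation in stably transfected CHO cells. Compounds, 15 concentrations, added after 1 h dye loading at 37 C; kinetic reading at 1 sec intervals.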

[10] = cAMP Responsive Elements (CRE) small molecule antagonists, cell-based qHTS assay (AID 1963591; active = well fitted inhibition curve with a large enough effect in the signal ratio in the repeat runs, not every such curve was filed as active; the % refers to the signal ratio)
Outline: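 Stimulation used NKH477 at a final 0.25 uM for 3 h in compound-treated CRE-bla HEK293T cells, seeded 18 h beforehand. Reporter activity was measured with LiveBLAzer B/G FRET substrate after 2 h at room temperature.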

[11] = target: Beta-2 adrenergic receptor (Homo sapiens) (UniProt P07550); assay: Adrenergic beta2 receptor (ADRB2) small molecule agonists, cell-based qHTS assay (AID 1963593);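 also: CHO cells stably overexpressing human ADRB2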
Sequence of Beta-2 adrenergic receptor (Homo sapiens) (P07550 whole entry, looked up): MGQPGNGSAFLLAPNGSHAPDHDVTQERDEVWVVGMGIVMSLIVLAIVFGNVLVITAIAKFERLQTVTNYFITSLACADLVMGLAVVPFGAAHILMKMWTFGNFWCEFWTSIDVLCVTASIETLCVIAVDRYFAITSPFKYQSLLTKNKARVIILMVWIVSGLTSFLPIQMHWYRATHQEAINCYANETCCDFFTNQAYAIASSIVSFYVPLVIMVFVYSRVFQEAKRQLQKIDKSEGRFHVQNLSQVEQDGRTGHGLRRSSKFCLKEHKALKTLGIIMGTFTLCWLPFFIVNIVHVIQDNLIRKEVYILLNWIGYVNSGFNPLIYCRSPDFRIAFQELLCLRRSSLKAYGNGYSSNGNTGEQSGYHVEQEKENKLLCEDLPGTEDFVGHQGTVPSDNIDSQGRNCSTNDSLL
Outline: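 CHO cells stably over-expressing ADRB2 were plated overnight at 37C, then dosed with compounds plus a stimulation mix containing 100uM IBMX and 25uM Ro-20-1724 for 0.5hr at room temperature. cAMP was measured by HTRF competition, 1hr.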

[12] = target: D(2) dopamine receptor (Homo sapiens) (UniProt P14416); assay: Dopamine D2 receptor (DRD2) small molecule agonists, cell-based qHTS assay (AID 1963594); also: nearly all actives have a fitted effect of over 35% in size; also: potency is read from the fitted curve at half-maximal effect
Sequence of D(2) dopamine receptor (Homo sapiens) (P14416 whole entry, looked up): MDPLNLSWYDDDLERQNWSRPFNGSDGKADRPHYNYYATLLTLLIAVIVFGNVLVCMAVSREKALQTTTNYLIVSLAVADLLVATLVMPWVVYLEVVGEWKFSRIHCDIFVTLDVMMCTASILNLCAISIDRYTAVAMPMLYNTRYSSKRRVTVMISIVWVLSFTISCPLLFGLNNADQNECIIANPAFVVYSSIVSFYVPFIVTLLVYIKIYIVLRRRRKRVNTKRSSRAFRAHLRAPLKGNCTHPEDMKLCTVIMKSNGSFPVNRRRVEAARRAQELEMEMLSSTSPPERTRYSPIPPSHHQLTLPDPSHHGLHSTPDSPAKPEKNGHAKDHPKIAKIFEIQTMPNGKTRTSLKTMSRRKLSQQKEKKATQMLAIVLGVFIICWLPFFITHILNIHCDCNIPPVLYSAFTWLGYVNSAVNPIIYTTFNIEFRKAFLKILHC
Outline: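 HEK293 cells stably expressing DRD2 were cultured 24 h at 37 C, then given Ro20-1724 (0.1 mM final) and compounds for 10 min at room temperature. NKH477 (200nM) was then added for 30 min. cAMP was read by HTRF.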

[13] = target: D(2) dopamine receptor (Homo sapiens) (UniProt P14416); assay: Dopamine D2 receptor (DRD2) small molecule antagonists, cell-based qHTS assay (AID 1963595; active = well fitted inhibition curve with a large enough effect in the signal ratio in the repeat runs, with a control signal flat; the % refers to the signal ratio; also: potency is read from the fitted curve at half-maximal effect)
Outline: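 Antagonist mode in DRD2-HEK293 cells: after compound addition with 0.1 mM Ro20-1724, cells received quinpirole (12 nM) and NKH477 (200 nM) for 30 min at room temperature; HTRF cAMP read after 1 h detection.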

[14] = target: 5-hydroxytryptamine receptor 2A (Homo sapiens) (UniProt P28223); assay: 5-hydroxytryptamine receptor 2A (HTR2A) small molecule antagonists, cell-based qHTS assay (AID 1963586); also: nearly all actives have a fitted effect of over 45% in size; also: potency is read from the fitted curve at half-maximal effect
Sequence of 5-hydroxytryptamine receptor 2A (Homo sapiens) (P28223 whole entry, looked up): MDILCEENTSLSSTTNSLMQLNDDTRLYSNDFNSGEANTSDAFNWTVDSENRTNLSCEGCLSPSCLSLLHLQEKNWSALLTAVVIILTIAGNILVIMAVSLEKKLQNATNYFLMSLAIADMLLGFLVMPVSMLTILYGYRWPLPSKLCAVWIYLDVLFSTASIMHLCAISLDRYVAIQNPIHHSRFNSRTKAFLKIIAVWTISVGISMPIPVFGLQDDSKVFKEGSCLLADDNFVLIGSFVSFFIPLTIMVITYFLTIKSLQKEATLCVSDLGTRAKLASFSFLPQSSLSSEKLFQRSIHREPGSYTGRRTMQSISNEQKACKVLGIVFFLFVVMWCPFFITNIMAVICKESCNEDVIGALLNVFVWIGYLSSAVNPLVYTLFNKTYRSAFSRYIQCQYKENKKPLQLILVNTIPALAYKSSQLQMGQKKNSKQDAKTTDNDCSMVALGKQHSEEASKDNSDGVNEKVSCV
Outline: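 CHO cells stably expressing human HTR2A were plated for 18 h at 37 C, then loaded with calcium dye for 1 h. Compounds were preincubated 5 min at room temperature before DOI (4 nM solution) was added. Kinetic fluorescence was read for 3 min.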

[15] = target: 5-hydroxytryptamine receptor 2A (Homo sapiens) (UniProt P28223); assay: 5-hydroxytryptamine receptor 2A (HTR2A) small molecule agonists, cell-based qHTS assay (AID 1963587); also: nearly all actives have a fitted effect of over 30% in size; also: potency is read from the fitted curve at half-maximal effect
Outline: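 HTR2A-CHO cells, plated 18 h at 37 C/5% CO2, dye-loaded 1 h at 37 C; compounds in DMSO added by pin tool (agonist mode). Intracellular calcium flux read as kinetic fluorescence on FDSS over 2 min at 1 s intervals.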

[16] = cAMP Responsive Elements (CRE) small molecule agonists, cell-based qHTS assay (AID 1963590)
Outline: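 Compound exposure lasted 3 h at 37 C/5% CO2 in CRE-bla HEK 293T cells grown in assay medium with 10% dialyzed FBS and 25 mM HEPES. Reporter signal came from LiveBLAzer B/G FRET substrate, 2 h, room temperature.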

[17] = target: Beta-2 adrenergic receptor (Homo sapiens) (UniProt P07550); assay: Adrenergic beta2 receptor (ADRB2) small molecule antagonists, cell-based qHTS assay (AID 1963592); also: series mostly up to about 92 µM; nearly all actives have a fitted effect of over 50% in size
Outline: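 Assay format: CHO-ADRB2 cells, 18-20hr seeding at 37C/5% CO2, then compound plus 1nM isoproterenol agonist mix for 0.5hr RT. Homogeneous time-resolved fluorescence cAMP detection after 1hr, expressed as 665/615 nm ratio.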

Compound	Potency [1]	Potency [2]	Potency [3]	Potency [4]	Potency [5]	Potency [6]	Potency [7]	Potency [8]	Potency [9]	Potency [10]	Potency [11]	Potency [12]	Potency [13]	Potency [14]	Potency [15]	Potency [16]	Potency [17]
CC(C)[C@H]1CC[C@H](C)C[C@@H]1O	inactive	inactive	inactive	inactive	inactive	inactive	inactive	inactive	inactive	inactive	inactive	57.9 µM (active)	inactive				
COC(=O)c1cc(Cl)cc(Cl)c1	inactive	inactive	inactive	inactive	inactive	inactive	inactive	inactive	inactive	inactive		inactive	inactive	inactive	inactive	inactive	inactive
Cc1ccc(OC(=O)CC(C)C)cc1	inactive	inactive	inactive	inactive	inactive	inactive	inactive		inactive	inactive	inactive	inactive	inactive	inactive	inactive	inactive	inactive
O=C1CCCCCCCCCCCC(=O)OCCO1	inactive	inactive	inactive	inactive	inactive	inactive	inactive	inactive	inactive			inactive	inactive	inactive	5.49 µM (active)		inactive
O=C(O)c1nc(Cl)c(Cl)c(Cl)c1Cl	inactive	30.6 µM (active)	inactive	inactive	inactive	inactive	inactive	inactive	inactive			inactive	inactive	inactive	inactive		inactive
Cc1ccc2ccc3cccc4ccc1c2c34	inactive	inactive	inactive	inactive	inactive	inactive	inactive	inactive	inactive	inactive		inactive		inactive			inactive
C=CCc1cc(S(=O)(=O)c2ccc(O)c(CC=C)c2)ccc1O	61.1 µM (active)	inactive	inactive	inactive	inactive	inactive	inactive	inactive	inactive			inactive	inactive	inactive	inactive	inactive	inactive
CCC(=O)c1ccc2c(c1)N(CCCN(C)C)c1ccccc1S2	inactive	inactive	inactive	inactive	inactive	inactive	inactive		inactive	inactive		inactive	0.531 µM (active)	0.13 µM (active)		inactive	inactive
CN1CCC(OC(c2ccccc2)c2ccccc2)CC1	inactive	inactive	inactive	inactive	inactive	inactive	inactive	0.0818 µM (active)	inactive	inactive	inactive	inactive			inactive	inactive	
CCCCCCCCCCCCCCC	inactive	inactive	inactive	inactive	inactive	inactive	inactive	inactive	inactive			inactive	inactive	inactive	inactive	inactive	inactive
CCSCC	inactive	72.5 µM (active)	inactive	inactive	inactive	19.3 µM (active)	inactive	inactive		inactive		inactive	inactive	inactive	inactive	inactive	
O=C1Cc2ccccc2N1c1c(Cl)cccc1Cl	inactive	inactive	inactive	inactive	inactive	inactive	inactive	inactive	inactive		inactive	inactive	inactive	inactive			inactive
COC(=O)CCSCCC(=O)OC	inactive	inactive	inactive	inactive	inactive	inactive	inactive	inactive	inactive	inactive	inactive	inactive	inactive	inactive	inactive	inactive	inactive
CN(c1nccc(=O)[nH]1)C1CCN(c2nc3ccccc3n2Cc2ccc(F)cc2)CC1	inactive	inactive	inactive	inactive	inactive	inactive	inactive	inactive	inactive		inactive	inactive		inactive			inactive

— PubChem BioAssay (Tox21)
